Experimental data reported in PubChem BioAssay (NCI).
Compounds without any hit were thinned out: in the full panel of roughly 83,000, 20% have a hit.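 Note: values are percent growth. 100 is the growth of untreated cells, values between 100 and 0 indicate rising inhibition; between -100 and 0 indicates cell death.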 Values without a mark were called inactive. Activity calls are given as the source filed them. The calls were made as follows: active = growth percent below 10; inactive = the rest.

Columns and labels:
Experiment in all cases: NCI-60 one-dose screen, 48 h (100 = growth as untreated, 0 = no growth, -100 = all killed)
OVCAR-8 ovarian = conditions: 10 µM unless noted
OVCAR-5 ovarian = conditions: 10 µM unless noted
OVCAR-4 ovarian = conditions: 10 µM unless noted
SK-OV-3 ovarian = conditions: 10 µM unless noted
IGROV1 ovarian = conditions: 10 µM unless noted
OVCAR-3 ovarian = conditions: 10 µM unless noted
HS 578T breast = conditions: 10 µM unless noted
NCI/ADR-RES ovarian = conditions: 10 µM unless noted
T-47D breast = conditions: 10 µM unless noted
BT-549 breast = conditions: 10 µM unless noted
MDA-MB-435 melanoma = conditions: 10 µM unless noted
SW-620 colon = conditions: 10 µM unless noted
MCF7 breast = conditions: 10 µM
HCT-116 colon = conditions: 10 µM unless noted
HCC-2998 colon = conditions: 10 µM unless noted
KM12 colon = conditions: 10 µM unless noted
RPMI-8226 leukemia = conditions: 10 µM unless noted

SMILES	growth (OVCAR-8 ovarian) [%]	growth (OVCAR-5 ovarian)	growth (OVCAR-4 ovarian)	growth (SK-OV-3 ovarian) [%]	growth (IGROV1 ovarian)	growth (OVCAR-3 ovarian)	growth (HS 578T breast)	growth (NCI/ADR-RES ovarian)	growth (T-47D breast) [%]	growth (BT-549 breast)	growth (MDA-MB-435 melanoma)	growth (SW-620 colon)	growth (MCF7 breast)	growth (HCT-116 colon)	growth (HCC-2998 colon)	growth (KM12 colon)	growth (RPMI-8226 leukemia)
N[C@@H](CC/[N+]([O-])=N/O)C(=O)O	109	100%	105%	105	93.3%	102%	98.4%	103%	94.4	95.2%	98.4%	104%	93.7%	99.1%	112%	104%	–
COc1ccc(Cn2cc(Cn3c(=O)c(-c4nc5ccccc5[nH]4)cc4ccccc43)nn2)c(OC)c1OC	–	19.1%	0.605% (active)	–	27%	-32.5% (active)	-9.86% (active)	-2.32% (active)	29.7	-12.2% (active)	-79.6% (active)	16.9%	17.1%	5.1% (active)	-11.7% (active)	4.44% (active)	16.1%
O=C1c2cc(Cl)ccc2Oc2cc([N+](=O)[O-])ccc2N1c1ccc(F)cc1F	86.8	100%	79.4%	111	75.9%	106%	87.2%	97.7%	72	–	93.4%	85.9%	86.6%	79.7%	115%	94.6%	–
Cc1ccc(NC2=CC(=O)C(=O)c3ccccc32)c(C)c1	–	80.3%	48.1%	–	35.6%	-15.6% (active)	79.5%	15.6%	22.9	–	-77% (active)	34.9%	–	-6.25% (active)	29.1%	46.4%	56.7%
O=CCCCC(O)C=O (configuration not stated)	106	106%	103%	104	108%	109%	98.1%	99.2%	95.9	112%	105%	96.9%	98.9%	109%	105%	103%	–
Fc1ccc(Oc2ccc(Nc3ncnc4onc(-c5ccccc5)c34)cc2)cc1	–	101%	102%	–	87.6%	109%	96.6%	101%	94.5	78.6%	103%	95%	94.5%	99.1%	105%	99.5%	113%
Cn1c2c(c(=O)[nH]c1=O)NC1=C(C(=O)c3ccccc31)C1(C=C(O)c3ccccc31)N2 (configuration not stated)	107	111%	71.3%	111	95.5%	95.4%	110%	117%	108	180%	117%	123%	91%	96.5%	130%	104%	–
O=C(/C=C/c1ccccc1)c1ccc(Nc2nc(NCCO)nc(Nc3ccc(Cl)cc3)n2)cc1	–	97.7%	73.4%	–	97.3%	59.9%	93.1%	91.7%	62.7	84.4%	77.2%	18.7%	9.88% (active)	27.5%	–	28.2%	9.69% (active)
CN1C(=O)N(C)C2C1NN=c1s/c(=C\c3c[nH]c4ccccc34)c(=O)n12 (configuration not stated)	24.1	42.7%	103%	–	18.7%	8.1% (active)	18.7%	15.6%	82.6	12.3%	102%	28.6%	16%	5.95% (active)	27.3%	4.61% (active)	–
O=c1c2cccc(F)c2sc2c(N3CCNCC3)nc3ccccc3c12	32.7	61.9%	46.9%	–	28.3%	30.9%	34.8%	42.6%	36.3	73.7%	2.82% (active)	-39.8% (active)	-20.6% (active)	7.91% (active)	–	10.4%	–
Cc1ccc(N=NC2C(=O)N(c3ccc(Cl)cc3)N(c3ccc(Cl)cc3)C2=O)cc1	98.2	99.8%	102%	–	95.8%	93.3%	102%	98.9%	83.2	95.2%	103%	96.4%	85.5%	97.2%	109%	90.3%	–
CCOc1ccc(-c2nonc2NC(=O)c2cccc(C)c2)cc1OCC	79.5	89.4%	–	96.2	68.3%	68.1%	85.4%	67.5%	84.3	66.8%	51.7%	61.8%	60.3%	47.2%	81.8%	62.6%	–
FC(F)(F)c1cccc(Nc2nc(-c3ccccc3)nc3ncccc23)c1	89.4	107%	–	90.2	98.8%	32.2%	-49.5% (active)	86.3%	82.9	–	-79.4% (active)	-53% (active)	68.2%	28.5%	-68.3% (active)	38.1%	–
CCCSC1=NC2C(N(CC)C(=O)N2CC)N1/N=C/C=C/c1ccccc1[N+](=O)[O-] (configuration not stated)	33.7	48%	39.9%	–	29.9%	-15.8% (active)	18.5%	13.4%	64.1	30.7%	-30.1% (active)	37.3%	21.8%	7.28% (active)	15%	14.9%	–
CN1C(=O)N(C)C2C1NN=c1s/c(=C\c3ccc(Cl)cc3Cl)c(=O)n12 (configuration not stated)	27.2	32.5%	36.9%	–	16.4%	3.93% (active)	23%	14.9%	72.1	17.4%	-17% (active)	27.8%	17.7%	8.45% (active)	21.7%	6.57% (active)	–
COc1ccc(CSc2nnc(SCC(=O)Nc3ccc(Cl)cc3)s2)cc1	–	90.6%	84.7%	103	63.6%	91.2%	75.6%	47.6%	67.2	69%	67.2%	52%	63.8%	70.8%	72.6%	44.8%	–
S=C1CCCC(=S)N1	105	100%	104%	91.6	107%	112%	99.8%	99.5%	–	102%	106%	105%	105%	102%	111%	105%	–
O=c1c(-c2nc3ccccc3[nH]2)cc2ccccc2n1Cc1cn(Cc2ccc(F)cc2)nn1	28.5	-20.5% (active)	43.5%	–	9.95% (active)	3.02% (active)	-6.42% (active)	31.7%	42.3	22.4%	-37% (active)	22.1%	14.5%	-13.5% (active)	-14.5% (active)	9.74% (active)	–
CN1C(=O)N(C)C2(c3ccccc3)n3c(s/c(=C\c4ccccc4)c3=O)=NNC12c1ccccc1 (configuration not stated)	96.8	99.9%	100%	–	97.9%	103%	102%	88.3%	81.9	105%	98.1%	88.6%	85.6%	88.3%	110%	88.2%	–
CCOC(=O)c1sc(-c2ccc(OS(=O)(=O)c3ccc(Br)s3)c(C=O)c2)nc1C	–	61.2%	7.2% (active)	97.2	3.38% (active)	-1.81% (active)	27.6%	-8.08% (active)	–	9.16% (active)	-12.1% (active)	7.65% (active)	0.976% (active)	2.52% (active)	82.5%	6.21% (active)	–
N#C/C(=C\c1c(-c2ccccc2)[nH]c2ccccc12)C(=O)c1ccccc1	46.9	70.5%	68.9%	57.4	–	-7.05% (active)	16%	6.15% (active)	39	61.5%	10.8%	19.9%	19.4%	30.4%	60.1%	28.2%	–
